Where “and” joins values, the source holds several entries; their conditions need not be identical. Identical values can stand only once. The list shows a part of the results. Records with an inconclusive call do not appear. Calls of active or inactive are those of the source.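 The calls were made as follows, unless noted: active = inhibition at or above 50% relative to wild type and mutant plate controls; inactive = inhibition below 50%.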
Assays:
[1] = inhibitors of TNFa-induced NFkB p65 translocation, primary screen, imaging, HUVEC, MLSMR starter and 10KST1 sets (AID 438;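 active = inhibition above 20% together with a positive visual image hit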;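 also: compound added about 3h40 before a 20 min TNFalpha stimulation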;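 as to inhibition: signal is the nuclear over cytoplasmic p65 intensity ratio per well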); details: HUVEC TNFa-induced p65 nuclear translocation; cell count: measured here: nuclei count (cytotoxicity indicator), at 2.08 µM unless noted; inhibition: at 2 µM, stronger effect = higher value unless noted
[2] = reduction of polyQ htt aggregates in cells – imaging, exon1htt(103Q)mCFP cells, high-content imaging, primary screen (AID 483;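 active = visual image review flags a hit and inhibition of aggregation exceeds 20%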;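 also: compound exposure lasted 3 days before fixation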;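 as to nuclei count: percent of the per-plate median nuclei count of sample wells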); details: exon1htt(103Q)mCFP cell line, aggregate imaging, at 2 µM; inhibition of aggregation: stronger effect = higher value; nuclei count: measured here: cell count, toxicity
[3] = endothelial E-selectin expression blockers – imaging, HUVEC, immunofluorescence, MLSMR starter and 10KST1 sets, primary screen (AID 487;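 active = visually confirmed hit in the image check and inhibition above 20%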;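 as to inhibition: signal is fraction of cell area covered by stained E-selectin grains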;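 as to nuclei count: 100% = median nuclei count of all wells on the same plate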); details: HUVEC TNFalpha-induced E-selectin immunofluorescence imaging, at 2 µM; inhibition: stronger effect = higher value; nuclei count: measured here: cell number, toxicity
[4] = Primary imaging screen for DUSP6 inhibitors that restore phospho-Erk in transfected HeLa cells, chemical complementation (AID 609;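 active = compounds giving at least 50% inhibition in the cell-based MKP-3 phosphatase rescue imaging test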;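 as to inhibition: phospho-Erk level distribution per well compared with pooled transfected vehicle control wells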); details: HeLa MKP-3 transfected, phospho-Erk imaging KS statistic, at 10 µM
[5] = target: Dual specificity protein phosphatase 6 (Homo sapiens) (UniProt Q16828); test: as above; details: HeLa MKP-3 transfected, phospho-Erk imaging KS statistic, at 10 µM, stronger effect = higher value
Chain of Dual specificity protein phosphatase 6 (Homo sapiens) (Q16828 whole entry, looked up): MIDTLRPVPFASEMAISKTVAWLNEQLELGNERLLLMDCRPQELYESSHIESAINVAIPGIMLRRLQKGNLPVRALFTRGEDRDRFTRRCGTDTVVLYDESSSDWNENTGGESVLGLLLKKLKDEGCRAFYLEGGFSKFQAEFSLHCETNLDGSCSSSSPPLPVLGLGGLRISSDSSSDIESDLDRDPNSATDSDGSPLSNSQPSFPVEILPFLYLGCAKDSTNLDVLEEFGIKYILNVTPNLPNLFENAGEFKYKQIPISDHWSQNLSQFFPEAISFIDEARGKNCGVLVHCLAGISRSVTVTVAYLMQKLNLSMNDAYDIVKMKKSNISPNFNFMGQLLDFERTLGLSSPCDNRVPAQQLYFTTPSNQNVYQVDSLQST

[6] = target: Voltage-gated potassium channel subunit beta-2 (Rattus norvegicus) (UniProt P62483); test: inhibitors of rat Kvbeta2 reductase activity – biochemical, NADPH fluorescence, primary screen (AID 622;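 active = fluorescence slope higher than the sample average by over 3 SD, cut at about -0.22 in these data, passing the limit was not always enough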;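 also: slope of raw intensity against log time taken from 70 to 1610 s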); details: recombinant KvBeta, 4-cyanobenzaldehyde reduction, at 10 µM, stronger effect = higher value
Chain of Voltage-gated potassium channel subunit beta-2 (Rattus norvegicus) (P62483 whole entry, looked up): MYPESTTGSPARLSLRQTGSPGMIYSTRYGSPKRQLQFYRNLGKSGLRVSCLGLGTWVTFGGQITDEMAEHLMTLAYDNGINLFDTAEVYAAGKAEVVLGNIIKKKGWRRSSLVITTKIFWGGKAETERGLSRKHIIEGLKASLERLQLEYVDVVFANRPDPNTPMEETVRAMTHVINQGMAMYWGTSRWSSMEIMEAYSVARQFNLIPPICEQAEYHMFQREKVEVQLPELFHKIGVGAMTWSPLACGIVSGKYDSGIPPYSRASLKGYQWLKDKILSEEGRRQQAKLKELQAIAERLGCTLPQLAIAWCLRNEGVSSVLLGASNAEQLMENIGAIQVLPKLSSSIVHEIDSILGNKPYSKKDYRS

[7] = target: Voltage-gated potassium channel subunit beta-2 (Rattus norvegicus) (UniProt P62483); test: enhancers of rat Kvbeta2 NADPH turnover – biochemical, NADPH fluorescence, primary screen (AID 623;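 active = NADPH fluorescence slope more negative than the mean of all samples by about 3 SD, 99.7% confidence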;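 also: fluorescence intensity change per second fitted from 20 to 320 s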); details: Recombinant KvBeta, NADPH fluorescence decrease slope, 10 min; at 10 µM; stronger effect = lower value
[8] = target: Alpha-2C adrenergic receptor (Homo sapiens) (UniProt P18825); test: compounds altering alpha2C-coupled GIRK flux – cell-based, HEK293 alpha2C/GIRK1/2, thallium flux, primary screen (AID 624;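 active = fluorescence slope after compound addition differing from the mean of all screened samples at 99.7% confidence, in either direction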;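 also: slope of fluorescence ratio to pre-addition baseline per second over 15 to 24 s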); details: thallium flux BTC fluorescence, at 10 µM, actives lie on both sides
Chain of Alpha-2C adrenergic receptor (Homo sapiens) (P18825 whole entry, looked up): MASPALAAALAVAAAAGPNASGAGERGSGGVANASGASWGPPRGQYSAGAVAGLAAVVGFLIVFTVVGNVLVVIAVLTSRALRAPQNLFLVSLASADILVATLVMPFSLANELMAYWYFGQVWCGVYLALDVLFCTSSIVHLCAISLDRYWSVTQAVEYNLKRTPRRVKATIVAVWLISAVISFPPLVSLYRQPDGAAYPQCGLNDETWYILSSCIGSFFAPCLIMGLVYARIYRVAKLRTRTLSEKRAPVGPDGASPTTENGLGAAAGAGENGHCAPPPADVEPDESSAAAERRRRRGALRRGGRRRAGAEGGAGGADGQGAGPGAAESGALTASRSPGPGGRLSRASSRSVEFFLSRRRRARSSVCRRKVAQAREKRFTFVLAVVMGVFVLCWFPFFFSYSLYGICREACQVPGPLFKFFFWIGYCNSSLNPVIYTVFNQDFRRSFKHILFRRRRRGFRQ

[9] = loss of swimming-algae plug formation – whole organism, Chlamydomonas reinhardtii, WT vs cilia-less mutant, absorbance, 96-well, primary screen (AID 463189); details: Chlamydomonas reinhardtii gravitaxis, OD600 absorbance, 2 days; at 10 µM; stronger effect = higher value;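 also: 0% = wild type cc124 cells in DMSO and 100% = ciliumless bld1 mutant cells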
[10] = blockers of RIG-like receptor reporter activation – cell-based, Sendai virus stimulus, luciferase, 10K MLSCN set, TLR/RLR signaling modifier project, primary screen (AID 602276;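 active = inhibition at or above 50% at 10 µM; inactive = inhibition below 50%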;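 also: firefly luciferase from ISG56 promoter only with Renilla not read in this screen; 0% = Sendai virus plus DMSO and 100% = medium plus DMSO without virus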); details: HEK293 RL24 IRF3 luciferase reporter, at 10 µM, stronger effect = higher value
[11] = TLR3 IRF3 reporter activation blockers – cell-based, poly I:C stimulus, luciferase, 10K MLSCN set, primary screen (AID 602277;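 active = inhibition of the reporter signal at or above 50%; inactive = inhibition below 50%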); details: HEK293-TLR3 RL24 IRF3 luciferase reporter, at 10 µM, stronger effect = higher value
[12] = inhibitors of larval lipid processing in zebrafish, primary screen, whole organism, PED6 fluorescence, gall bladder and intestine (AID 686;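 active = a full or partial loss of lipid-probe fluorescence in the fish gall bladder, intestine or both, judged by eye; inactive = no fluorescence loss, or compound toxic to the fish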;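 also: larvae 5 to 7 days old with five fish per well; signal comes from phospholipase A2 cleavage of quenched PED6 carried via bile; overnight exposure to compound and PED6 before scoring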); details: Zebrafish larvae PED6 lipid processing, fluorescence scoring
[13] = target: Muscarinic acetylcholine receptor M4 (Homo sapiens) (UniProt P08173); test: M4-linked GIRK flux change, two-sided – cell-based, HEK293 M4/GIRK, thallium flux, BTC-AM, M4 allosteric agonist project, primary screen (AID 625;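 active = fluorescence slope after compound addition differing from the mean of all tested samples at 99.7% confidence, mostly higher but some lower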;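 also: thallium influx through GIRK channels coupled to M4 in HEK293 cells with BTC-AM dye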); details: at 10 µM, actives lie on both sides
Chain of Muscarinic acetylcholine receptor M4 (Homo sapiens) (P08173 whole entry, looked up): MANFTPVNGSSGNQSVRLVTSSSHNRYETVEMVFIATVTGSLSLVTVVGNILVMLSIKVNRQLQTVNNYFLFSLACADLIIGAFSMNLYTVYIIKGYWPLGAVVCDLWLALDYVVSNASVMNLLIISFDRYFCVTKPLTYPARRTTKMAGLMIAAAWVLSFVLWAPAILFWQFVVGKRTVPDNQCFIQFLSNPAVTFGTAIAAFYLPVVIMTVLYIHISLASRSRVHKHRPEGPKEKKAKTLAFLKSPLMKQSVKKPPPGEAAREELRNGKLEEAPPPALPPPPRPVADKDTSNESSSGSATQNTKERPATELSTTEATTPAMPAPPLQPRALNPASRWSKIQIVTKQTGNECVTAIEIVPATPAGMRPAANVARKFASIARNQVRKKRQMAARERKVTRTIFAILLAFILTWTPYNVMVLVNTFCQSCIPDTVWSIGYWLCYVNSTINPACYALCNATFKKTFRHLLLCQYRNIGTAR

[14] = target: Solute carrier family 12 member 5 (Homo sapiens) (UniProt Q9H2X9); test: retest of KCC2 transport modulators without sodium – cell-based, HEK293 KCC2, thallium flux, secondary assay, confirmation (AID 1713;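 active = thallium flux slope above the same plate's solvent-only control mean plus 3 SD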); details: FluoZin2 fluorescence, at 10 µM, stronger effect = higher value
Chain of Solute carrier family 12 member 5 (Homo sapiens) (Q9H2X9 whole entry, looked up): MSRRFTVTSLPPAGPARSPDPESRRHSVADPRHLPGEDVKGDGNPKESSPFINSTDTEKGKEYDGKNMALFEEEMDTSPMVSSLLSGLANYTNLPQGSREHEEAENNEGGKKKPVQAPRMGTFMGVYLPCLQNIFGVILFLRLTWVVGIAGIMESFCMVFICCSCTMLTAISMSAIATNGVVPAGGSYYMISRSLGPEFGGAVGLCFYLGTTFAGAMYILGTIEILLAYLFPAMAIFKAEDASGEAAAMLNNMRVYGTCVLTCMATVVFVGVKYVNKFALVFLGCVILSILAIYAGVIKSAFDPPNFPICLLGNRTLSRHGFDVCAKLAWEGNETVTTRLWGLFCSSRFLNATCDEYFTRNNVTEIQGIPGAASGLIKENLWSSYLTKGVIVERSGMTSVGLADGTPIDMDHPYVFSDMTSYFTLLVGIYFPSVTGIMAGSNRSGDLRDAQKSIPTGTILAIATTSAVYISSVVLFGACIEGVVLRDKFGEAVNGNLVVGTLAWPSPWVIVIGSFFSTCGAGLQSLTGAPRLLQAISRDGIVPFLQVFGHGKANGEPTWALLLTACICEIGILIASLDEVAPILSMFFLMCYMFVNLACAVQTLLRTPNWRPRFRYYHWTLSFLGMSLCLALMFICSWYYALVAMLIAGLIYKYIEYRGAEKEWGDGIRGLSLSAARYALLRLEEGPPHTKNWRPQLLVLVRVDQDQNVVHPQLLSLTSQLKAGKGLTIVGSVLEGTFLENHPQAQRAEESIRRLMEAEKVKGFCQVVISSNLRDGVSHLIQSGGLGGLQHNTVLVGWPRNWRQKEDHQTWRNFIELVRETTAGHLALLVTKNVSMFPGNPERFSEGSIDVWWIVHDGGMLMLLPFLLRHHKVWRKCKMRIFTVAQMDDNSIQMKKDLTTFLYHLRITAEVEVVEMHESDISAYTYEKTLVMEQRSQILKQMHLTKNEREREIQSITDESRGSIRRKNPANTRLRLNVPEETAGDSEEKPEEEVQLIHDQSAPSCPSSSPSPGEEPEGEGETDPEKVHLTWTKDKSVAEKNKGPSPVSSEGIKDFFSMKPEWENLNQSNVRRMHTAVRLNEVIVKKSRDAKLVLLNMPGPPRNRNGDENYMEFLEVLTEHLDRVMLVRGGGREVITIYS

[15] = target: Solute carrier family 12 member 5 (Homo sapiens) (UniProt Q9H2X9); test: retest of KCC2 transport modulation, ouabain-free – cell-based, HEK293 KCC2, thallium flux, FluoZin2, secondary assay 2, confirmation (AID 1715;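 active = thallium flux slope more than 3 SD above or below the plate's solvent-only control mean, mostly below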;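 also: raw slope with 0.1% DMSO as baseline and bumetanide as block control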); details: HEK293-KCC2, thallium flux FluoZin2 fluorescence; at 10 µM; actives lie on both sides
[16] = compound effects on native HEK Tl+ uptake – HEK cells, counterscreen 1, counter-screen for KCC2 modulator project, confirmation (AID 1716;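 active = thallium flux rate significantly above the same plate's solvent-only control wells, beyond their mean plus 3 SD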); details: HEK293 parental cells, thallium flux FluoZin2, ouabain; at 10 µM; baseline-ratio fluorescence slope, 10–20 s after thallium
[17] = target: Solute carrier family 12 member 5 (Homo sapiens) (UniProt Q9H2X9); test: modulation of KCC2 thallium flux in HEK cells – cell-based, ouabain, retest, confirmation (AID 1717;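 active = thallium flux slope beyond 3 SD from same-plate DMSO control mean in most replicates, usually higher, sometimes lower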;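 also: slope of initial-normalized fluorescence between seconds 10 and 20 after thallium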); details: HEK293-KCC2, thallium flux FluoZin2 fluorescence, at 10 µM, bidirectional: low = inhibitor, high = activator
[18] = measured here: cell density z-score
[19] = measured here: nuclear c-Myc green intensity z-score
[20] = measured here: nuclear pErk red intensity z-score, stronger effect = higher value

C[N+]1(C)CCc2cc3c(cc2[C@H]1[C@@H]1OC(=O)c2c1ccc1c2OCO1)OCO3
cell count [1]: 633
inhibition [1]: 1.1% (inactive)
inhibition of aggregation [2]: -10.4% (inactive)
nuclei count [2]: 110%
inhibition [3]: -58% (inactive)
nuclei count [3]: 109%
z-score [4, 18]: 0.571
z-score [4, 19]: -0.122
z-score [4, 20]: -0.447
inhibition [5]: 19.2% (inactive)
fluorescence slope [6]: -0.486 (inactive)
NADPH fluorescence slope [7]: -3.8e-05 (inactive)
slope [8]: 0.00504 (inactive)
inhibition [9]: 6.58% (inactive) and 16.9% (inactive)
inhibition [10]: 12.6% (inactive)
inhibition [11]: 45.3% (inactive)

C[C@H]1CCCC(=O)CCCCCc2cc(O)cc(O)c2C(=O)O1
cell count [1]: 593
inhibition [1]: -6.9% (inactive)
inhibition of aggregation [2]: 2.6% (inactive)
nuclei count [2]: 82.4%
inhibition [3]: -84.5% (inactive)
nuclei count [3]: 116%
z-score [4, 18]: 1.09
z-score [4, 19]: -0.366
z-score [4, 20]: -0.0362
inhibition [5]: 29.1% (inactive)
fluorescence slope [6]: -0.439 (inactive)
NADPH fluorescence slope [7]: 2.4e-05 (inactive)
slope [8]: 0.00367 (inactive)
outcome [12]: inactive
inhibition [9]: -7.02% (inactive)
inhibition [10]: -0.827% (inactive)
inhibition [11]: 16.9% (inactive)

COC1=CC(=O)OC(/C=C/c2ccccc2)C1 (stereo not drawn)
cell count [1]: 562
inhibition [1]: 0.9% (inactive)
inhibition of aggregation [2]: 17.4% (inactive)
nuclei count [2]: 92%
inhibition [3]: 1.6% (inactive)
nuclei count [3]: 112%
z-score [4, 18]: 1.47
z-score [4, 19]: -1.75
z-score [4, 20]: -1.36
inhibition [5]: 25.7% (inactive)
fluorescence slope [6]: -0.448 (inactive)
NADPH fluorescence slope [7]: -5.6e-05 (inactive)
slope [8]: 0.00584 (inactive)
outcome [12]: inactive
inhibition [9]: -16.3% (inactive)
inhibition [10]: 0.4% (inactive)
inhibition [11]: -0.629% (inactive)

CC(C)[C@H]1C(=O)N2CCC[C@H]2[C@]2(O)O[C@](NC(=O)[C@@H]3C=C4c5cccc6[nH]cc(c56)C[C@H]4N(C)C3)(C(C)C)C(=O)N12
cell count [1]: 501
inhibition [1]: 1.6% (inactive)
inhibition of aggregation [2]: -14% (inactive)
nuclei count [2]: 110%
inhibition [3]: -84.6% (inactive)
nuclei count [3]: 122%
z-score [4, 18]: -1.33
z-score [4, 19]: -1
z-score [4, 20]: 0.393
inhibition [5]: 3.59% (inactive)
fluorescence slope [6]: -0.451 (inactive)
NADPH fluorescence slope [7]: -1.8e-05 (inactive)
slope [8]: 0.0044 (inactive)
inhibition [9]: 13.5% (inactive)
inhibition [10]: 10.2% (inactive)
inhibition [11]: 18.2% (inactive)

O=C1NC(=O)C(C/C=C/c2ccccc2)C(=O)N1
cell count [1]: 678
inhibition [1]: -2.2% (inactive)
inhibition [3]: 29.3% (inactive)
nuclei count [3]: 154%
z-score [4, 18]: 0.051
z-score [4, 19]: 0.145
z-score [4, 20]: 0.14
inhibition [5]: 16.5% (inactive)
fluorescence slope [6]: -0.473 (inactive)
NADPH fluorescence slope [7]: -4.7e-05 (inactive)
fluorescence slope [13]: 0.00573 (inactive)
outcome [12]: inactive
normalised thallium flux (F/F0 slope) [14]: 0.00969 (inactive)
normalized thallium flux [15]: 0.0324 (inactive)
thallium flux rate (normalised fluorescence) [16]: 0.0082 (inactive)
raw Tl+ flux slope (below DMSO = inhibition, above = activation) [17]: 0.0194 (inactive)
inhibition [9]: -5.46% (inactive)
